p53 reactivator: mutant p53 re-activation in reporter cells. actives 0.063% (n = 320,000). Potency, µM (titrated, usually from 92.2 µM), for inactives: top-dose activity change, positive = activation, usual class: activators. H1299 p53-A138V BP100-luciferase reporter, luminescence, 24 h; note: potency is the fitted concentration of half-maximal effect; % of control where 0% means no effect; nearly all actives have a fitted effect of over 45% in size
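p53-null H1299 cells stably carrying temperature-sensitive p53-A138V and a BP100-luciferase reporter were pinned with compounds (4-point, 1:5 series) and held 24 hrs at 37 deg C. Luminescence was read 10 min after detection reagent.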
LDHA block: blocks human lactate dehydrogenase A. actives 0.15% (n = 480,000). P00338. activity change, % (values are at about 110 or 230 µM). purified LDHA, NADH/diaphorase-resazurin fluorescence; hits give low values. AID 1347041; in the data active = activity change below about -30%; inconclusive = mostly about -25% to -30%;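 note: plate controls were DMSO wells for no effect and wells without enzyme for full effect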
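LDH5 2 nM; NADH 0.06 mM, pyruvate 0.2 mM; 200 mM Tris pH 7.4, EDTA, Tween-20; 5 min RT. Detection: diaphorase 0.133 mg/mL + resazurin 37 µM, fluorescence ex540/em590 at 0 and 20 min; normalized to enzyme-free and DMSO wells.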
HEK293 tox: cytotoxic in the GLP-1 receptor inverse agonist counter-screen; HEK293 cAMP-luciferase reporter cells, luminescence, 24 h; Potency, µM (highest dose often 38.3 µM), for inactives: at the top dose activity change, negative = inhibition, usual class: inhibitors; actives 0.13% (n = 410,000); AID 624418;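 note: loss of luciferase light is scored as toxicity; potency is the fitted concentration of half-maximal effect; % is set by controls: 0 for no effect and ±100 for the full control effect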
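Here, cytotoxicity is scored as loss of luminescence. The MLSMR collection was tested on cells seeded in medium containing 10% Nu serum, with a 24 hr compound exposure preceded by 12 hours of culture.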
GLP-1R inv ag: inverse agonists of human GLP-1 receptor; actives 1.6% (n = 410,000); Potency, µM (titrated, usually from 38.3 µM), without a hit: at the top dose activity change, negative = inhibition, most hits filed as inhibitors; HEK293 GLP-1R CRE-luciferase, luminescence, 24 h; GLP-1R form is constitutively active; note: potency is the fitted concentration of half-maximal effect; % is set by controls: 0 for no effect and ±100 for the full control effect; nearly all actives have a fitted effect of over 55% in size
Target sequence (P43220 whole entry, looked up): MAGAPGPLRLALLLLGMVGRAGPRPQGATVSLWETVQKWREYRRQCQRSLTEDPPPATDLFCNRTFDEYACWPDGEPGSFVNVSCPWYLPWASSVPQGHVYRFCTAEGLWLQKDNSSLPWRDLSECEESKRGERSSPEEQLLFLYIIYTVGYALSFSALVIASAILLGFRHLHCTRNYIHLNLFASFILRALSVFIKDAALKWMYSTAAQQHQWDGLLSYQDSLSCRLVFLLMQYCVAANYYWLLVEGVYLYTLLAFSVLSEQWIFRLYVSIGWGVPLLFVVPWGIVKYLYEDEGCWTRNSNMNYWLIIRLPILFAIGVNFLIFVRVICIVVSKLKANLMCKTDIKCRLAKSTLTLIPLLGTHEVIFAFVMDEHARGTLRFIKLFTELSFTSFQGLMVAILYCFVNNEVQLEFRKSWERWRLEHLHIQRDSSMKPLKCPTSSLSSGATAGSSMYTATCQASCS
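qHTS in 1536-well format: reporter HEK293 cells expressing constitutive GLP-1R activity in DMEM + 10% Nu serum, 24 hr with compounds at 37 deg C, luminescence read after 12 min with detection reagent.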
GLP-1R agonist: GLP-1 receptor (human) agonism | P43220 | HEK293 GLP-1R CRE-luciferase, luminescence, 4-6 h; cells express a hypersensitive GLP-1R form | Potency, µM (titrated, usually from 45.6 µM), without a hit: top-dose activation, most hits filed as activators | actives 0.007% (n = 380,000) | AID 624172; note: potency is the fitted concentration of half-maximal effect; % of control where 0% means no effect
ClpP mod: qHTS Assay for Activators of ClpP | actives 1.9% (n = 340,000) | ATP-dependent Clp protease proteolytic subunit (Bacillus subtilis (strain 168)), P80244 | Potency, µM (top dose mostly 57.5 µM), for the others: at the highest dose activity change, negative = active | purified B. subtilis ClpP, FRET peptide cleavage, 20 min; active = well fitted falling curve with a large enough effect; inconclusive = small, poorly fitted or top-dose-only effect; inactive = no such curve, though single readings can be large or run the other way; note: potency is the fitted concentration of half-maximal effect; the source files actives as falling curves though it sought activators and does not explain the sign; nearly all actives have a fitted effect of over 65% in size
Target sequence (P80244 whole entry, looked up): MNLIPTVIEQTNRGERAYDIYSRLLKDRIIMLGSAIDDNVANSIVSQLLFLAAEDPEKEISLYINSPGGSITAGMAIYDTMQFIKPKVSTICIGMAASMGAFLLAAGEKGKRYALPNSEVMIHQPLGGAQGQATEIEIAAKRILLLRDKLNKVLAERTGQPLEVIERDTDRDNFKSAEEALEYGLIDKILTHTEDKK
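Buffer: 100 mM Tris/HCl pH8, 100 mM KCl, 0.05% low protease BSA, 2.5% glycerol, 0.01% Tween-20. ClpP 10 microg/mL final; 20 min RT; delta FRET normalized to ADEP and DMSO controls.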
Numbers without * were called inactive; ? = inconclusive; nt = no result shown. The list is not random: actives were taken first. Their share in the collection is about 2.9%. Unless noted, calls come from the whole dose curve; as a rule, active = well fitted curve in the direction sought with a large enough effect; inconclusive = small, poorly fitted or top-dose-only effect, or another doubt; inactive = no such curve, though single readings can be large; an effect the other way counts as inactive or inconclusive.

SMILES | p53 reactivator | LDHA block | HEK293 tox | GLP-1R inv ag | GLP-1R agonist | ClpP mod
Cc1cccc(C(=O)NC(C(=O)Nc2ccc(S(=O)(=O)Nc3nccs3)cc2)C(C)C)c1 (configuration not stated) | nt | -2 | -20% | -3% | -40% | 2%
O=C(Cc1cccc(C(F)(F)F)c1)Nc1cccc(S(=O)(=O)N2CCCC2)c1 | 4% | 1 | -8% | 8.9µM* | -2% | 1%
CCC(C)Oc1nc(C)cc(C)c1S(=O)(=O)c1ccccc1C (configuration not stated) | 5% | -3 | 7% | 8.9µM* | 2% | ?
COc1ccc(CN2CCC(N3CC(C)OC(C)C3)CC2)c(OC)c1 (configuration not stated) | 0% | -32* | -17% | -7% | 2% | nt
COC(=O)C1=C(C)Nc2ncnn2C1c1ccccn1 (configuration not stated) | -7% | -4 | 4% | 6% | -12% | -1%
CC(=O)Oc1ccc(Cn2c(C)c(C(=O)NCc3ccccc3C(F)(F)F)sc2=O)cc1 | nt | -8 | -10% | ? | -7% | -1%
CCOc1ccc(C(=O)NCc2ccco2)cc1 | 9% | 4 | 10% | -11% | 1% | -1%
COc1ccc(C2C(C#N)=C(N)N(c3ccc(C)cc3)C3=C2C(=O)CCC3)cc1 (configuration not stated) | nt | 7 | nt | nt | nt | nt
COc1ccc(C(=O)COc2ccccc2C#N)cc1 | 32µM* | -3 | -9% | -13% | 27% | -1%
CCN1C(=O)[C@H]2[C@@H](c3ccc(-c4cccc(Cl)c4)cc3)N3CCCC[C@@]3(C(=O)OC)[C@H]2C1=O | 5% | -2 | -24% | 10µM* | -1% | -4%
COc1ccc(-n2c(SCC(=O)Nc3ccc(Br)cc3)nc(O)cc2=O)cc1 | 8% | -3 | -6% | 10% | -1% | 25µM*
Cc1cc(=O)n2c(n1)NC(Nc1ccc(F)cc1)=NC2c1cccs1 (configuration not stated) | nt | -37* | nt | nt | nt | nt
COC(=O)C1=C(C)NC2=C(C(=O)CC(C)(C)C2)C1c1cn(Cc2ccc(Br)cc2)nc1-c1ccccc1 (configuration not stated) | -5% | 0 | 113% | ? | -4% | 32µM*
CN1CCN(c2nc(-c3ccco3)cc(C(F)(F)F)n2)CC1 | 2% | -6 | 13% | 0% | 11% | -30%
Cc1cccc(Nc2nc(-c3ccc(C)c(C)c3)cs2)c1 | nt | 2 | nt | nt | nt | nt
CS(=O)(=O)/C(C#N)=C/c1c(-c2ccccc2)nc2n1CCS2 | 5% | 1 | 3% | 14% | 1% | -1%
Cc1cc(N/N=C/c2ccc(Cl)cc2)nc(NCc2ccccc2)n1 | 8% | -4 | -16% | 4.5µM* | 19% | nt
COc1ccc(NS(=O)(=O)c2cc(C)ccc2OC)cc1OC | -2% | 0 | -11% | 5% | -1% | -23%
CCC1CCCCN1CCCNC(=O)c1ccc2c(=O)n(CCOC)c(=O)[nH]c2c1 (configuration not stated) | 5% | -7 | 16% | 2% | 0% | nt
Cc1sc2nc(CN3CCOCC3)[nH]c(=O)c2c1-c1ccccc1 | -13% | -2 | -12% | -1% | -2% | 1%
Clc1cncc(Cl)c1NNc1c2ccccc2nc2ccccc12 | 0% | -4 | 197% | 6% | 3% | 28µM*
O=[N+]([O-])c1ccc(N/N=C/c2ccc(/C=N/Nc3ccc([N+](=O)[O-])cc3)cc2)cc1 | nt | -8 | nt | nt | nt | nt
Cn1c(SCC(=O)Nc2nccs2)nnc1-c1ccc(S(=O)(=O)N2CCCC2)cc1 | -1% | 7 | -6% | 10% | -13% | -3%
N#Cc1c(N)c(C#N)c(-c2ccc(O)cc2)c2c1CCCC2 | -4% | 0 | -10% | -19% | 6% | 22µM*
Cc1ccccc1NC(=O)N1CCC(C(=O)c2ccc(F)cc2)CC1 | -1% | -2 | 0% | ? | 1% | -3%
SMILES | p53 reactivator | LDHA block | HEK293 tox | GLP-1R inv ag | GLP-1R agonist | ClpP mod
CCOC(=O)Cn1nc(-c2ccc(F)cc2)cc(Cc2ccccc2)c1=O | 3% | -5 | 32% | 11µM* | 20% | -4%
COC(=O)c1ccc(NC(=O)C2CC2)o1 | 2% | 0 | -12% | 3% | 1% | 14µM*
COc1cc(C=NNC(=O)c2ccccc2-n2cccc2)ccc1O | -5% | 6 | -2% | 8% | 15% | 20µM*
CC1(C(=O)NCc2cccs2)Cc2c(-c3ccccc3)ccnc2O1 (configuration not stated) | nt | -2 | ? | 4.5µM* | 8% | -1%
CCOC(=O)C(O)(c1ccc(N(C)C(=O)Nc2ccc(Cl)cc2)cc1)C(F)(F)F (configuration not stated) | nt | -1 | nt | nt | nt | nt
O=C(O)/C=C\C(=O)Nc1ccccc1C(=O)N1CCN(c2ccc(Cl)cc2)CC1 | -6% | -5 | 4% | -34% | 2% | 20µM*
Cc1nc2oc3c(NCC4CCCO4)ncnc3c2c2c1COC(C)(C)C2 (configuration not stated) | 2% | 0 | 5% | 1% | -4% | -3%
CCOc1ccccc1NC(=O)CCC(=O)Nc1ccc2nc(N3CCN(C)CC3)cc(C)c2c1 | -4% | -6 | -9% | -11% | 14% | 25µM*
CCCC(=O)NC(c1ccc(Cl)cc1Cl)c1ccc2cccnc2c1O (configuration not stated) | nt | -5 | -5% | -27% | -1% | nt
COC(=O)C1=C(C)NC(C)=C(C(=O)OC)C1c1ccc(OC(=O)c2ccco2)cc1 | -22% | -2 | -20% | 23% | 15% | 18µM*
C/C(CC(=O)Nc1ccc(C)c(Cl)c1)=N\NC(=O)c1ccncc1 | -2% | 5 | 11% | 10µM* | 6% | nt
CC(C)[C@@H]1NC(=O)c2cc([N+](=O)[O-])cc(I)c2NCC[C@@H](C(N)=O)NC(=O)[C@H](CO)NC1=O | 19% | nt | nt | nt | nt | nt
CC1CCN(CCCNC(=O)c2coc3nc4ccccc4nc23)CC1 | 5% | 2 | 43% | -4% | -10% | 27%
COc1ccc(-c2cc(C(=O)N3CCCN(C(C)=O)CC3)c3ccccc3n2)cc1 | nt | 1 | nt | nt | nt | nt
c1ccc2nc(N3CCOCC3)c(N3CCCC3)nc2c1 | nt | 3 | 2% | ? | 14% | 1%
O=C(Nc1cc(Cl)cc(Cl)c1)c1coc(=O)c(Br)c1 | 8% | -4 | 0% | 19% | 2% | nt
O=C(/C=C/c1ccc2c(c1)OCO2)NCc1ccco1 | ? | 2 | 13% | 12% | 2% | 28µM*
